Screen size: about 360,000 compounds; about 1,300 (0.36%) were called active. What follows is part of a selection rich in actives, with near analogues and random picks from the rest. Unmarked numbers belong to inactive results. Cut-off read from the data, not from the text of the source: active = inhibition above about 35% (passing the limit was not always enough); inactive = the rest.
target: Polyadenylate-binding protein 1 (Homo sapiens) (UniProt P11940); test: inhibitors of PABP1 MLLE–PAM2 peptide binding, primary screen, biochemical, fluorescence polarization, FITC-PAM2, GST-MLLE (AID 588489); conditions: at 20 µM, hits give high values;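 note: plate controls were DMSO wells with GST-MLLE for no effect and wells lacking GST-MLLE protein for full effect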
Sequence (P11940 whole entry, looked up): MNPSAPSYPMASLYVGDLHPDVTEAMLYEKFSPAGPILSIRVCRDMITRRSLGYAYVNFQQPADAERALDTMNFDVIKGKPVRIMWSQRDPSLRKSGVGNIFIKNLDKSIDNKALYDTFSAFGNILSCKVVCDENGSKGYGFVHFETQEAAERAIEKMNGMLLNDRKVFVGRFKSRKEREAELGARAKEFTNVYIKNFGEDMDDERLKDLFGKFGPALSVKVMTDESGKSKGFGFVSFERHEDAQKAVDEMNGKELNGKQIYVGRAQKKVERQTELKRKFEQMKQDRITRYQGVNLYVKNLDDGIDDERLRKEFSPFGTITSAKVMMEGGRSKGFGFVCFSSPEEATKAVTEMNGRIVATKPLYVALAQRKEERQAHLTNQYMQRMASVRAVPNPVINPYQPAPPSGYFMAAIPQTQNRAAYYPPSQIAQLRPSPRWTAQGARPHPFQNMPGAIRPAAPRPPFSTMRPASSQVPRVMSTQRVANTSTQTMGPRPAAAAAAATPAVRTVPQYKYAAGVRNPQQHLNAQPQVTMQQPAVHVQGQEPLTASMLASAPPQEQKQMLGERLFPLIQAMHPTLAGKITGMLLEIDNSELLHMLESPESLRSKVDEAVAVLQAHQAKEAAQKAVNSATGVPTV

| SMILES | inhibition |
| --- | --- |
| CCOc1cc(C(=S)N2CCOCC2)ccc1OS(=O)(=O)c1ccc(Br)cc1 | 8.34% |
| COC(=O)N/N=C/c1ccc(-c2ccc(Cl)c(Cl)c2)o1 | 15.1% |
| Cc1ccc(NC(=S)Nc2ccc(F)cc2)cc1 | 37.8% (active) |
| Nc1nc(C23CC4CC(CC(C4)C2)C3)cs1 | -0.54% |
| Cc1ccc(C2SCC(=O)N2c2ccccc2)cc1 (centres undefined) | 48.1% (active) |
| O=C(N/N=C\c1cc(Br)c(Br)o1)C1COc2ccccc2O1 (centres undefined) | -16.5% |
| CCOC(=O)CSc1nc(C)c(Oc2ccc(Cl)cc2Cl)c(=O)[nH]1 | -8.63% |
| COc1cc(/C=C2/C(=O)ON=C2C)ccc1OCc1cccc(F)c1 | 41.5% (active) |
| COc1ccccc1-c1cc2nc(NCc3cccc(Cl)c3)ccn2n1 | 10.3% |
| NNC(=O)CNC(c1ccccc1)c1cc(Cl)ccc1NC(=O)c1ccccc1 (centres undefined) | -2.37% |
| CC(=O)Nc1ccc(SCC(=O)NC(=O)c2ccc(Cl)cc2)cc1 | 15.4% |
| O=Cc1c(Cl)cccc1Cl | 9.74% |
| Cc1sc2ncn(CC(=O)NCCCC(=O)NCc3ccc(F)cc3)c(=O)c2c1C | -10.9% |
| COC(=O)C1=C(C(=O)OC)C(c2cc([N+](=O)[O-])ccc2O)c2sc(=O)[nH]c2S1 (centres undefined) | 40.3% (active) |
| COC(=O)c1ccccc1N=NNc1ccc([N+](=O)[O-])cc1 | 18.6% |
| CCc1cc2cc(OC)ccc2nc1SCC(=O)Nc1cc(OC)c(OC)cc1C(=O)O | 19.2% |
| Cc1ccc(CNC(=O)C2CCN(S(=O)(=O)c3ccc4nc5c(c(C(=O)O)c4c3)CC(C)CC5)CC2)cc1 (centres undefined) | -3.02% |
| Cc1cc(=O)n(C)c(=O)n1CCCNc1ccccc1 | -0.23% |
| O=C(NC1(C(F)(F)F)N=C2SCCN2C1=O)c1ccco1 (centres undefined) | 35.9% |
| C/C=C/c1ccc(OCCCCN2CCC(C)CC2)c(OC)c1 | -4.4% |
| COc1ccc(C(C)(C)C)cc1NC(=O)CN(C)C1=NS(=O)(=O)c2ccccc21 | -40.4% |
| CC(CC(=O)N1CCN(S(=O)(=O)c2ccccc2)CC1)n1cncn1 (centres undefined) | 21.2% |
| CCc1ccc2c(c1)NC(=O)C2(C)Cc1ccc(OC(F)(F)F)cc1 (centres undefined) | 8.45% |

| SMILES | inhibition |
| --- | --- |
| Cc1nc([N+](=O)[O-])nn1C12CC3CC(CC(Br)(C3)C1)C2 | 39.5% (active) |
| CCOc1ccc(NC(=O)CN(C)C(=O)Cc2sc(C)nc2-c2ccc(F)cc2)cc1OCC | -16.1% |
| Cc1cccc(NC(=O)CSC(N)=O)c1C | 38.8% (active) |
| COc1cccc(NC(=O)CN(C)C(=O)Cc2ccc(Cl)cc2Cl)c1 | -1.03% |
| CC(=O)Nc1cc(-c2ccccc2F)cn2c(-c3cccc(C(F)(F)F)c3)cnc12 | -12.1% |
| CC12CCC(C(=O)N3CCN(c4ncccn4)CC3)(c3nc4ccccc4nc31)C2(C)C (centres undefined) | 14.9% |
| C=C1c2cccc(OC)c2O[C@H](C(=O)OCC)[C@@H]1CCCCCC | -73.6% |
| O=c1[nH]c(=O)c2nc3ccccc3nc2[nH]1 | 53.2% (active) |
| COc1ccc(C(C#N)Nc2ccc(C)cc2)cc1 (centres undefined) | -0.36% |
| CCOC(=O)c1c(NC(=O)C(C)Sc2c[nH]c3ccccc23)sc2c1CCC2 (centres undefined) | 2.56% |
| CC1CCN(C(=S)NC(=O)c2ccccc2Br)CC1 | 15% |
| C=CCc1cccc2cc(C(=O)NC3CCCC3)c(=O)oc12 | 6.38% |
| COc1ccc2c(c1)C(NS(=O)(=O)OCC(Cl)(Cl)Cl)CCC2 (centres undefined) | -0.88% |
| COc1ccc(C(CNCC(=O)Nc2ccccc2F)N(C)C)cc1 (centres undefined) | 4.22% |
| C=CC1=C(C(=O)O)N2C(=O)[C@@H](NC(=O)/C(=N\OCC(=O)O)c3csc(N)n3)[C@H]2SC1 | 41% (active) |
| Cc1ccc(C)c(S(=O)(=O)N2CCCOC2CNC(=O)C(=O)NC2CCCCC2)c1 (centres undefined) | -1.96% |
| CCN1C(=O)[C@H]2[C@@H](c3ccc(C)cc3)N3C(=O)N(c4cccc(Br)c4)C(=O)[C@@]3(CC)[C@H]2C1=O | 11.2% |
| CCOC(=O)c1c(C)[nH]c(C2=NNC(=NC(C)COC)SC2)c1C (centres undefined) | -90.6% |
| Oc1ccc2ccccc2c1N=Nc1nccs1 | 55.3% (active) |
| O=C1CSC(c2cccc(F)c2)N1c1ccc(O)cc1 (centres undefined) | 1.39% |
| O=C(CN1CCOCC1)Nc1c(-c2ccccc2)c2cc(Br)ccc2[nH]c1=O | 7.03% |
| CC(=O)Nc1ccc(S(=O)(=O)Oc2ccc(Br)cc2C(=S)N2CCOCC2)cc1 | 5.89% |
| CCOC(=O)c1c(NC(=O)C2CCN(S(=O)(=O)c3ccc(Cl)cc3)CC2)sc2c1CCCC2 | 1.94% |

| SMILES | inhibition |
| --- | --- |
| O=S(=O)([N-]c1nc2ccccc2nc1-[n+]1ccc(Cc2ccccc2)cc1)c1ccc(Br)s1 | 43.3% (active) |
| CCCSc1nc2c(c(=O)n(C)c(=O)n2C)n1Cc1ccc(C)cc1 | -1.85% |
| O=C1CCCC(O)=C1N=Nc1ccc(S(=O)(=O)N2CCOCC2)cc1 | 8.62% |
| CCOc1ccccc1NC(=S)NC(=O)CCc1ccccc1 | 17.8% |
| O=C(NCc1cn2ccsc2n1)Nc1cccc(Cl)c1 | -5.66% |
| O=C(N/N=C/c1ccc(Br)o1)c1cncc(Br)c1 | 6.99% |
| C[C@@H]1NS(=O)(=O)c2cc(Cl)ccc2O[C@@H]1c1ccccc1 | -9.19% |
| COc1ccc(NS(=O)(=O)c2ccc(C)c(C(=O)NNC(=O)c3csc(N4CCOCC4)n3)c2)cc1 | -13.1% |
| CC(C)CNC(=O)C1(C)CCCN1C(=O)CSc1ccccc1 (centres undefined) | 10.8% |
| CN1OC[C@@H]2CN(S(=O)(=O)c3cccc(C(F)(F)F)c3)[C@H](c3ccc(-c4cc5ccccc5o4)cc3)C[C@@H]21 | -4.18% |
| COCCCNC(=O)Cc1ccc(-n2c(C)nc3cccnc32)cc1 | 18.3% |
| CCc1ccc2c(c1)C1(NN=C(c3ccccc3)S1)C(=O)N2 (centres undefined) | 45.2% (active) |
| O=C(CSc1nnnn1-c1ccccc1)NCc1ccco1 | -13.1% |
| COc1ccccc1C(=O)Oc1ccc(N2C(=O)CCC2=O)cc1 | -2.33% |
| CCn1ncc(C2=NOC(C(=O)Nc3ccccc3C(=O)OC)C2)c1C (centres undefined) | 10.5% |
| CC(=O)N(c1ccc2oc(=O)sc2c1)S(=O)(=O)c1ccc(C)cc1 | 41.1% (active) |
| COCCNC(=O)Nc1ccc2nc(-c3ccco3)c(-c3ccco3)nc2c1 | 72.8% (active) |
| NS(=O)(=O)c1ccc(NC(=S)Nc2ccc(Br)c(Cl)c2)cc1 | 33.2% |
| COc1cccc(-n2c(=S)sc3c(=O)n(-c4ccccc4C)c(SCC(=O)O)nc32)c1 | -10.4% |
| Cc1cc([N+](=O)[O-])c(N2CCC[C@@H]2C(=O)O)c([N+](=O)[O-])c1 | 11.4% |
| Cc1cc2cc(CNC(=O)c3cccs3)ccc2[nH]1 | 38% |
| O=C(CSC(=S)N1CCCCC1)c1c(F)cccc1F | -3.59% |
| O=C(Nc1ccccc1)c1ccccc1Br | -11.2% |

From PubChem BioAssay AID588489 (Sanford-Burnham Center for Chemical Genomics, 2011)
